# Results filed as inconclusive are left out. Activity calls are given as the source filed them. The call rests on the fitted dose curve; in most records, active means well fitted cell-killing curve with a large enough effect; inconclusive means small, poorly fitted or top-dose-only effect, or effect the other way; inactive means flat fitted curve, though single readings scatter.
# Tested on: SKOV3
# Test: Primary qHTS to identify gynecologic anti-cancer compounds using libraries of approved drugs and bioactive compounds (AID 1345084); further: nearly all actives have a fitted effect of over 55% in size
# Conditions: Gynecologic cancer cell panel viability, ATPlite luminescence, 48 h; series mostly up to 57.5 µM; activity change, negative = cytotoxicity: at the top concentration
# In short: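 Measured: luminescence after ATPlite addition (15 min, RT). Exposure: 48 h, 37 C, 5% CO2.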
# On the % scale 0 is the no-effect control and ±100 the full control effect; potency means the concentration at half of the fitted maximal effect.
SMILES,Potency,"activity change, negative = cytotoxicity"
C[C@H](CN(C)C)Oc1nc(Nc2cc3cccc(Cl)c3cn2)cnc1C#N,12.6 µM (active),
COc1ccc(S(=O)(=O)N2CCC[C@H]2C(=O)Nc2cc(C)cc(C)c2)cc1,,-13.9% (inactive)
C=C1C(=O)OC2C(OC(=O)C=C(C)C)C(C)=C3C(=O)C=C(C)C3C(O)C12 (centres undefined),12.6 µM (active),
COC1CC(=O)C23C(=O)NC(Cc4c[nH]c5ccccc45)C2C(C)C2(C)OC2C3/C=C/CC(C)CC1O (centres undefined),8.91 µM (active),
CCOc1cc(C(C)(C)C)ccc1C1=N[C@@](C)(c2ccc(Cl)cc2)[C@@](C)(c2ccc(Cl)cc2)N1C(=O)N1CCN(CC(=O)N2CCOCC2)CC1,,0% [at 38.5 µM] (inactive)
C=C1CC(=O)C2OC2(C)CC2OC(=O)C(=C)C2C(O)C1OC(=O)/C(C)=C\C (centres undefined),,-28.6% [at 38.5 µM] (inactive)
O=C(NCCCn1ccnc1)c1cc(-c2ccco2)on1,,1.95% (inactive)
C=C1C(=O)O[C@@H]2[C@H]3C(C)=CC(=O)C3=C(C)[C@@H](OC(=O)/C(C)=C\C)[C@H](O)[C@@H]12,,-3.6% [at 38.5 µM] (inactive)
CC1CCCC[C@H]2C(=O)C=C[C@H](O)[C@@H]2CC(=O)O1 (some centres undefined),3.55 µM (active),
CC1(C)CC[C@]2(C(=O)O[C@@H]3O[C@H](CO)[C@@H](O)[C@H](O)[C@H]3O)CC[C@]3(C)C(=CCC4[C@@]5(C)CC[C@H](O[C@@H]6O[C@H](C(=O)O)[C@H](O)[C@H](O)[C@H]6O)C(C)(C)C5CC[C@]43C)[C@@H]2C1 (some centres undefined),,6.04% [at 25.3 µM] (inactive)
C=C1C(=O)O[C@@H]2[C@H]1CC[C@H](C)C(CCC(=O)O)C2(C)O (some centres undefined),,-18.1% (inactive)
O=C(NCCCNC(=O)c1ccc[nH]c1=O)c1cc(-c2ccccc2)on1,,-21.5% (inactive)
O=C(Nc1ccc(-c2ccnc(Nc3ccc(N4CCOCC4)cc3)n2)cc1)C1CCCN1 (centres undefined),,-1.83% (inactive)
C=C1C(=O)OC2/C=C(\C)CC/C=C(\C=O)C(OC)C(OC(=O)C(C)CC)C12 (centres undefined),,-5.28% [at 38.5 µM] (inactive)
C=C1C(=O)O[C@@H]2C[C@H](C)[C@@H]3CC(=O)[C@H](O)[C@@]3(C)C[C@H]12,,-27.4% (inactive)
COc1cc2c(cc1OC(C)C)[C@H](c1ccc(Cl)cc1)N(c1ccc(N(C)CC3CCC(N4CCN(C)C(=O)C4)CC3)cc1)C(=O)C2 (some centres undefined),,-19.1% (inactive)
CO[C@H]1C[C@@H]2CC[C@@H](C)[C@@](O)(O2)C(=O)C(=O)N2CCCC[C@H]2C(=O)O[C@H]([C@@H](C)C[C@@H]2CC[C@@H](O)[C@H](OC)C2)CC(=O)[C@H](C)/C=C(\C)[C@@H](O)[C@@H](OC)C(=O)[C@H](C)C[C@H](C)/C=C/C=C/C=C/1C,,-4.03% (inactive)
O=C(c1ccccc1)c1c(O)cc(O)cc1O[C@@H]1O[C@H](CO)[C@@H](O)[C@H](O)[C@H]1O,,-25.2% [at 38.5 µM] (inactive)
CC(C)S(=O)(=O)Nc1ccc(F)c(C(=O)c2c[nH]c3ncc(-c4cccnc4)cc23)c1F,25.1 µM (active),
C=C1C(=O)O[C@@H]2/C=C(\C)CC/C=C(/C=O)[C@H](OC)[C@@H](OC(=O)C(C)C)[C@@H]12,,-7.41% [at 38.5 µM] (inactive)

SMILES,Potency,"activity change, negative = cytotoxicity"
C=C1C(=O)O[C@@H]2/C=C(/C)[C@@H](OC(C)=O)C/C=C(\C)C[C@@H](OC(=O)/C(=C/CO)CO)[C@@H]12,,18% [at 25.3 µM] (inactive)
Cn1sc(=O)n(Cc2ccccc2)c1=O,,-23% (inactive)
c1ccc(-c2ccc(CNc3nc(-c4ccccn4)nnc3-c3ccccc3)cc2)cc1,12.6 µM (active),
C=C1C(=O)O[C@@H]2/C=C(\C)CC/C=C(\C)CC[C@@H]12,,-22.4% (inactive)
C=C1C(=O)OC2CC(C)C(CCC(C)=O)=CCC12 (centres undefined),,33.7% (inactive)
C=C(C(=O)O[C@H]1C/C(C)=C/CC/C(CO)=C/[C@H]2OC(=O)C(=C)[C@H]12)C(O)CO (some centres undefined),,-3.14% [at 38.5 µM] (inactive)
CC(=O)O[C@@H]1[C@H](O[C@@H]2O[C@@H](CO)[C@H](O)[C@H]2O)[C@@H](O[C@@H]2O[C@@H](C)[C@H](O[C@@H]3OC[C@@H](O)[C@H](O)[C@H]3O)[C@@H](O)[C@H]2O)[C@H](OC(=O)[C@]23CCC(C)(C)C[C@H]2C2=CCC4[C@@]5(C)CC[C@H](O[C@@H]6O[C@H](C(=O)O)[C@@H](O)[C@H](O)[C@H]6O[C@@H]6O[C@H](CO)[C@H](O)[C@H](O)[C@H]6O)[C@@](C)(C=O)C5CC[C@@]4(C)[C@]2(C)C[C@H]3O)O[C@@H]1C (some centres undefined),,8.44% [at 6.55 µM] (inactive)
CCn1c(=O)c(-c2ccc(-c3cncs3)cc2Cl)cc2cnc(Nc3ccc(N4CCN(C)CC4)cc3)nc21,,-27.7% (inactive)
C=C(C)Cn1c(SCC(=O)c2cccs2)nc2sc3c(c2c1=O)CCCC3,,4.64% (inactive)
C=C1C(=O)OC2C1CCC1(C)C(O)CC=C(C)C21 (centres undefined),,-13.6% (inactive)
C/C=C(\C)C(=O)O[C@H]1C=CC(=O)O[C@H]1/C=C/[C@@H](O)[C@H](C)O,,-11.3% (inactive)
C=CC(=O)Nc1cccc(Nc2nc(Nc3ccc(OCCOC)cc3)ncc2F)c1,2.82 µM (active),
COc1cc(N2CCC(O)CC2)ccc1Nc1nc(Nc2ccccc2S(=O)(=O)C(C)C)c2[nH]cnc2n1,,3.41% (inactive)
CC1CC(=O)C2=C(C1)C1OC1C1(O)C2C(=O)c2cccc(O)c2C1O (centres undefined),,-35.3% [at 38.5 µM] (inactive)
CC1OC2OC(=O)C3(C)CC4C5(CO5)C5=CC(=O)OC(C)(C)C5=CC(=O)C4(C)C(C1=O)C23 (centres undefined),,6.21% [at 25.3 µM] (inactive)
C=C1CC2OC(=O)C(COC)C2C(OC(=O)/C(C)=C\C)CC2(C)OC1=CC2=O (centres undefined),,-14.6% [at 38.5 µM] (inactive)
CN(C)c1cccc(Oc2cnc(Nc3cccc(O)c3)nc2)c1,,0% (inactive)
Cc1c[nH]c2ncnc(N3CCC(CN)(C(=O)Nc4cccc(OC(=O)N(C)C)c4)CC3)c12,22.4 µM (active),
C/C(=C\Cc1c(O)c(Cl)c(C)c(C=O)c1O)CC/C=C(\C)[C@H]1CC(=O)C(C)(C)O1,,0% [at 25.3 µM] (inactive)

# — PubChem BioAssay (NCATS)
